Source: PubChem BioAssay AID1851 (National Center for Advancing Translational Sciences (NCATS), 2009)
Hit rate of the full screen: of about 16,000 compounds, about 5,100 (32%) were called active. Inconclusive results (about 25%) are left out. The call rests on the fitted dose curve; in most records, active means well fitted curve in the direction sought with a large enough effect; inconclusive means small, poorly fitted or top-dose-only effect, or effect the other way; inactive means no such curve, though single readings can be large or run the other way. The list shows a part of the results.

target: Cytochrome P450 3A4 (Homo sapiens) (UniProt P08684); assay: Cytochrome panel assay with activity outcomes; conditions: recombinant CYP, pro-luciferin dealkylation, luminescence, p450-cyp3a4; series mostly up to 57.1 µM
Sequence (P08684 whole entry, looked up): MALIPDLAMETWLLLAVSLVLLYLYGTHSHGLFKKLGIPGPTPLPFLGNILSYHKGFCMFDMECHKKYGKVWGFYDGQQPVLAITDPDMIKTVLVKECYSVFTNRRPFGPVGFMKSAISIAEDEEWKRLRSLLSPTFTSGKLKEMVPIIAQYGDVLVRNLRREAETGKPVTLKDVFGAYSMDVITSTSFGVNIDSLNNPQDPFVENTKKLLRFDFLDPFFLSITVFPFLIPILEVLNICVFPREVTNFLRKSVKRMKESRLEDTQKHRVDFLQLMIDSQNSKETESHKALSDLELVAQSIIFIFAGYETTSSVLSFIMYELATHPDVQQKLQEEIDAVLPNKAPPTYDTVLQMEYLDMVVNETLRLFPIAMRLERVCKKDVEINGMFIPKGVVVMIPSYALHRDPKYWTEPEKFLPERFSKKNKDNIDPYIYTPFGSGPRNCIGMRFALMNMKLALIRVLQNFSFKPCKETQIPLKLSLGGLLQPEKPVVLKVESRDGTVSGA
On the % scale 0 is the no-effect control and ±100 the full control effect.

Row | SMILES | AC50 | activity, negative = inhibition
1 | CC(C)[C@](N)(C(=O)O)c1ccccc1 |  | -13.2% [at 11.4 µM] (inactive)
2 | CCNc1nc(NCC)nc(ON=C(C)C)n1 | inactive | 
3 | CCn1ccc(C(=O)NC2C(=O)N3C(C(=O)O)=C(C)CSC23)n1 (configuration not stated) | inactive | 
4 | C[C@H]1C=C2C=C[C@H](C)[C@H](CC[C@@H]3C[C@@H](O)CC(=O)O3)[C@H]2[C@@H](OC(=O)[C@@H](C)CCO)C1 | 12.6 µM (active) | 
5 | CCCCCC1=C2CNC(CCC)(C(=O)OC)C=C2C(C)C1=O (configuration not stated) | 20 µM (active) | 
6 | COc1cccc(NC(=O)C2c3cc(OC)c(OC)cc3C(=O)N(C)C2c2cccnc2)c1 (configuration not stated) | 12.6 µM (active) | 
7 | CC(=O)N1CCN(c2ccccc2NC(=O)COc2ccc(Br)cc2)CC1 | 4.47 µM (active) | 
8 | NS(=O)(=O)c1cc(C(=O)O)c(O)c2ccccc12 |  | -3.6% [at 11.4 µM] (inactive)
9 | Cc1cccc(NC(=O)CSc2nc(COc3ccccc3)nc3ccccc23)c1C | 3.98 µM (active) | 
10 | COCCNc1ncnc2ccc(-c3ccc(N(C)C)cc3)cc12 | 7.94 µM (active) | 
11 | O=C(N/N=C/c1cccc(Oc2ccccc2)c1)c1cccc(Br)c1 | inactive | 
12 | CN(C)CCNc1ccccn1 |  | -5.4% [at 11.4 µM] (inactive)
13 | O=S(=O)(O)c1nc2ccccc2n1Cc1ccccc1 | inactive | 
14 | O=C(Oc1ccccc1[N+](=O)[O-])c1cccnc1 | inactive | 
15 | O=C(O)C(Cc1cccs1)C(=O)O |  | -8.79% [at 11.4 µM] (inactive)
16 | O=C(Nc1cccc(C(=O)Nc2ccc(S(=O)(=O)O)c3cc(S(=O)(=O)O)cc(S(=O)(=O)O)c23)c1)Nc1cccc(C(=O)Nc2ccc(S(=O)(=O)O)c3cc(S(=O)(=O)O)cc(S(=O)(=O)O)c23)c1 | inactive | 
17 | NC(=O)C(=O)O | inactive | 
18 | FC(F)(F)c1cc(C(F)(F)F)c2ccc(N/N=C/c3cccc(Cl)c3)nc2n1 | inactive | 
19 | COc1ccc(-c2ccc(N)[n+](CCCC(=O)O)n2)cc1 | inactive | 

Row | SMILES | AC50 | activity, negative = inhibition
20 | COc1ccc(CNc2cc(-c3ccoc3)ncn2)c(OC)c1 | 15.8 µM (active) | 
21 | Cc1[nH]c2ccccc2c1CCNC(=O)c1ccc2c(c1[N+](=O)[O-])C(=O)c1ccccc1C2=O | 8.91 µM (active) | 
22 | Cc1cnc(CNc2ccnc(-c3cccc(C#N)c3)n2)cn1 | 12.6 µM (active) | 
23 | C[C@H]1CC[C@H]2C(=O)N[C@H](Cc3ccccc3)C(=O)N2[C@@H]1c1ccccc1 | 2.51 µM (active) | 
24 | Cc1sc(NC(=O)c2ccco2)c(C(c2ccncc2)N2CCOCC2)c1C (configuration not stated) | 3.16 µM (active) | 
25 | CC(=O)N1CCC2(CC1)CN(Cc1ccccc1)C2 | inactive | 
26 | COc1ccc(C(=O)N/N=C2/SCC(=O)N2Cc2ccc3c(c2)OCO3)cc1OC | 1.12 µM (active) | 
27 | COc1cc(C=O)ccc1OCCOCCOc1ccccc1Cl |  | -2.53% [at 2.29 µM] (inactive)
28 | CC1=C(C(=O)Nc2ccccc2F)C(c2ccsc2)C2=C(CC(c3ccccc3)CC2=O)N1 (configuration not stated) | 3.55 µM (active) | 
29 | COc1ccc(-n2ncc3c(NCC4CCCO4)ncnc32)cc1 (configuration not stated) | inactive | 
30 | CCOc1cc(/C=C2/SC(=O)N(CC(=O)N3CCc4ccccc4C3)C2=O)ccc1OCC(=O)O | inactive | 
31 | Cc1cc(OCCn2cc(/C(N)=N/O)c3ccccc32)ccc1Cl | 11.2 µM (active) | 
32 | CCCCCCCCCCCCCCCC[N+](C)(C)CCN(Cc1ccc(OC)cc1)c1ncccn1 | inactive | 
33 | COc1nc(C)nc(Cl)c1NC1=NCCN1 | inactive | 
34 | C[C@@H](C(=O)Cc1ccc2ccccc2c1)[C@@H]1C[C@@]1(C)[C@@H](NP(=O)(c1ccccc1)c1ccccc1)c1ccccc1 | 1 µM (active) | 
35 | Cc1ccc(-n2nc3ccc(NC(=O)c4ccc5c(c4)OCO5)cc3n2)cc1 | 8.91 µM (active) | 
36 | C=CC1=C(C(=O)O)N2C(=O)[C@@H](NC(=O)/C(=N\OCC(=O)O)c3csc(N)n3)[C@@H]2SC1 | inactive | 
37 | c1csc(CNc2ncncc2-c2ccc3c(c2)OCO3)c1 | inactive | 
38 | CC(=O)c1ccc(N2CCC(c3cc(-c4ccc(Cl)cc4Cl)n[nH]3)CC2)c([N+](=O)[O-])c1 | 12.6 µM (active) | 

Row | SMILES | AC50 | activity, negative = inhibition
39 | Cc1ccccc1-n1cnc2cc(NCc3cccs3)ccc21 | 5.01 µM (active) | 
40 | CC(C)(C)OC(=O)[C@H]([C@@H]1N[C@@H](C(=O)O)C(C)(C)S1)N1C(=O)c2ccccc2C1=O |  | -8.52% [at 11.4 µM] (inactive)
41 | Cc1cc(C)c2cc(C#N)c(NCCOC(=O)c3ccccc3C)nc2c1 | 7.08 µM (active) | 
42 | CCOc1ccc(/C(O)=C2/C(=O)C(=O)N(CCCn3ccnc3)C2c2cccs2)cc1Cl (configuration not stated) | 0.282 µM (active) | 
43 | O=S(=O)(Nc1ccc2c(c1)OCCO2)c1cccc2cccnc12 | 15.8 µM (active) | 
44 | CCCNC(=O)Nc1ccc2c(c1)nc(C)n2C | inactive | 
45 | CCOC(=O)CNC(=O)c1cccnc1 |  | 4.45% [at 11.4 µM] (inactive)
46 | CCN(CC)CCOC(=O)c1ccc(N)cc1 | inactive | 
47 | CC(C)(C)c1ccc(C(=O)Nc2ccc(NC(=O)c3ccco3)cc2)cc1 |  | 11.7% [at 2.29 µM] (inactive)
48 | CS(=O)(=O)Nc1cccc(-c2ccc3ncnc(Nc4ccc(F)cc4)c3c2)c1 | 7.94 µM (active) | 
49 | COc1ccc([N+](=O)[O-])cc1N(CC(O)CN(CC(C)C)CC(C)C)S(=O)(=O)c1ccccc1 (configuration not stated) | 1.12 µM (active) | 
50 | C/C(CCC(=O)OC[C@@H]1O[C@H](C#Cc2ccccc2)C=C[C@@H]1Oc1ccc(C)cc1)=N/O[C@@H](C)CN1CCCCc2nc(C)c(C)cc21 | 3.16 µM (active) | 
51 | CN(C)c1ccc2nc3c(C(=O)O)cc(=O)c(O)c-3oc2c1 |  | -10.3% [at 11.4 µM] (inactive)
52 | CCCCCCCNS(=O)(=O)c1cccc2c(Cl)cccc12 | 7.94 µM (active) | 
53 | O=C(c1ccc2nc3ccc(Cl)cc3c(=O)n2c1)N1CCOCC1 | inactive | 
54 | CCCC12CN3CC(CCC)(CN(C1)C3C(O)C(O)C(O)CO)C2=O (configuration not stated) |  | 0.643% [at 11.4 µM] (inactive)
55 | CCCc1cc(=O)[nH]c(=S)[nH]1 | inactive | 
56 | NCCSC[C@H](N)C(=O)O |  | -7.49% [at 11.4 µM] (inactive)
57 | CC1(C)CC(=O)C(C(c2cccc(O)c2O)C2C(=O)CC(C)(C)CC2=O)C(=O)C1 |  | -5.88% [at 11.4 µM] (inactive)
